Vaccinia mCherry – qHTS for Stage-Specific Inhibitors of Vaccinia Orthopoxvirus: mCherry Reporter Primary qHTS | Vaccinia virus mCherry reporter infection, fluorescence | Potency, µM (top dose mostly 36.5 µM), hits mostly inhibitors | 310,000 compounds, 0.63% hits | AID 720579, 2013; calls by dose curve; tested in A549 cells; further: nearly all actives have a fitted effect of over 35% in size
FMDV antiviral – High Throughput Screening for Foot and Mouth Disease Virus Antivirals. Potency, µM (titrated, usually from 57.9 µM), most hits filed as inhibitors. FMDV antiviral cell-based qHTS. 410,000 compounds, 1.2% hits; calls by dose curve; tested in HEK293T cells; further: read-out not given here; nearly all actives have a fitted effect of over 45% in size
HCV inhibitor – qHTS Assay for Inhibitors of Hepatitis C Virus (HCV); AID 651820, 2012; 340,000 compounds, 3.4% hits; Huh7.5.1 HCVcc-Cre infection, luciferase reporter, 44 h; Potency, µM (titrated, usually from 41.8 µM), actives largely listed as inhibitors
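Compounds are dispensed onto cells plated 4 h earlier at 1,000 per well, with HCVcc-Cre virus (about 0.5 moi) added next. Following 44 h of culture, luminescent signal is measured for 15 sec after 15 min with substrate at room temperature.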
VACV Venus inh – qHTS for Stage-Specific Inhibitors of Vaccinia Orthopoxvirus: Venus Reporter Primary qHTS. Vaccinia virus Venus reporter expression, fluorescence. Potency, µM (series often up to 36.5 µM), hits mostly inhibitors. 330,000 compounds, 0.46% hits. AID 720580, 2013; calls by dose curve; tested in A549 cells; further: nearly all actives have a fitted effect of over 30% in size
HCMV inh – qHTS Assay for inhibitors of the human cytomegalovirus (HCMV). HFF cells, HCMV-luciferase reporter, 72 h; hits give low values. activity change, negative = inhibition, % at 57.5 µM. 410,000 compounds, 4.5% hits. AID 1259415, 2018; in the data active means activity change below about -60%; inconclusive means no clear call, values can overlap the other calls; inactive means above about -39%
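Two-dose cell screen: HFF monolayers treated with compounds and infected with luciferase-expressing HCMV at 1 PFU/cell, 72 h at 37C, then lysed for luciferase measurement.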
Sm TGR block – qHTS Assay for the Inhibitors of Schistosoma Mansoni Peroxiredoxins. purified TGR, DTNB reduction, TNB absorbance 405 nm. Potency, µM (top dose mostly 114 µM), usual class: inhibitors. 360,000 compounds, 3% hits; further: nearly all actives have a fitted effect of over 60% in size
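Kinetic colorimetric format: TGR-catalysed, NADPH-driven DTNB reduction monitored via TNB absorbance. Enzyme dispensed at 20 nM; compound exposure 15 min at room temperature before reaction start.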
Numbers stand for hits; i = inactive; ? = inconclusive; nt = no result shown; ! = not active in a repeat; [ ] = dose if it differs, or a comment. Rows were chosen to be rich in hits. Some 9.3% of all compounds tested hit in one or more screens of this group. Unless noted, the call rests on the fitted dose curve; in most records, active means well fitted curve in the direction sought with a large enough effect; inconclusive means small, poorly fitted or top-dose-only effect, or another doubt; inactive means no such curve, though single readings can be large; an effect the other way counts as inactive or inconclusive.

SMILES | Vaccinia mCherry | FMDV antiviral | HCV inhibitor | VACV Venus inh | HCMV inh | Sm TGR block
Cc1cc2ccccn2c1C(=O)c1ccc([N+](=O)[O-])o1 | ? | ? | 11µM | ? | -66 | ?
COc1cccc(-c2nc(CS(=O)(=O)CC(=O)N3CCN(c4ccccn4)CC3)c(C)o2)c1 | i | i | ? | i | i | 50.1µM
COC(=O)[C@@]1(Cc2ccccc2)[C@@H]2C(=CC(=O)[C@H]2CC(=O)C(=O)N(C)C)CN1C(=O)c1ccccc1 | ? | 14µM | ? | ? | nt | ?
O=[N+]([O-])c1cc(O)c(O)c([N+](=O)[O-])c1 | i | i | i | i | i | i
Cc1nc(-c2cccc(NC(=O)c3cccc(S(=O)(=O)N4CCCC4)c3)c2)cs1 | nt | ? | 10µM | nt | ? | i
O=C(c1ccccc1)N1CCOC(O)(c2ccccc2)C1c1ccccc1 (stereo not given) | i | i | i | i | -61.1 | nt
O=C(c1ccco1)N1CCN(C(=O)c2cc3c(s2)-c2ccccc2OC3)CC1 | i | i | i | i | i | 25.1µM
Oc1c(CN2CCN(c3ccccn3)CC2)cc(Cl)c2cccnc12 | nt | ? | 5µM | 11µM | nt | ?
Cc1ccc(Cn2c(CN(C)Cc3ccccc3)nc3c2c(=O)n(C)c(=O)n3C)cc1 | nt | ? | ? | nt | i | i
Cc1ccc(-n2nc3c(N4CCC(C(=O)NCCc5ccco5)CC4)nnc(C)c3c2C)cc1 | nt | ? | ? | nt | i | i
Cc1cccc(C)c1NC(=O)CNC(=O)c1ccncc1 | i | i | i | i | ? | i
CCOC(=O)c1c(-c2ccccc2)oc2ccc(O)c(CN(C)C)c12 | nt | i | i | nt | i | i
CCCCCCCCCCCCN1[C@@H](CC(=O)OC)c2cc(F)cc(F)c2S1(=O)=O | i | i | i | i | i | nt
Cc1cc(C(=O)CN2C(=O)NC3(CCCc4sccc43)C2=O)c(C)n1-c1ccc(Cl)cc1 (stereo not given) | i | i | i | i | -62.2 | i
CCN(CCCNC(=O)c1cc2c(=O)n(CC)c3ccccc3c2s1)c1ccccc1 | i | i | nt | i | i | i
CC1C(=O)Nc2ccc(S(=O)(=O)N3CCN(c4cccc(Cl)c4)CC3)cc2NC1=O (stereo not given) | i | ? | i | i | i | ?
O=C(CSc1nc2ccccc2s1)NCC1CCCO1 (stereo not given) | nt | i | i | nt | i | i
Cc1ccc(C2(c3ccc(C)cc3)CC2C(=O)Nc2ccc([N+](=O)[O-])cc2O)cc1 (stereo not given) | i | i | 3.5µM | ? | -102 | i
O=C(COC(=O)/C=C/c1ccco1)Nc1ncc(Cl)cc1Cl | nt | i | i | nt | i | 44.7µM
COc1cccc(CN2CCN(Cc3ccc4c(NC(C)=O)cccc4n3)CC2CCO)c1 (stereo not given) | i | i | i | i | i | 20µM
Cc1ccc(F)c(NC(=O)/C(C#N)=C(\O)c2ccc(C(C)(C)C)cc2)c1 | nt | i | i | nt | -63.2 | i
Cc1cc(C)nc(Nc2nc(C(N)Cc3ccccc3)cs2)n1 (stereo not given) | i | i | nt | ? | -73 | nt
COc1ccc(/C=N\NC(=O)c2ccc([N+](=O)[O-])cc2)cc1COc1c(F)c(F)cc(F)c1F | nt | ? | 1.58µM | nt | i | i
Cc1c(C(=O)Nc2ccc(-c3nnc4n3CCCCC4)cc2)oc2ccc(Br)cc12 | i | i | 11.2µM | i | ? | i
COc1ccc(C(=O)c2ccccc2C(=O)c2ccccc2)cc1 | i | i | i | i | i | nt
SMILES | Vaccinia mCherry | FMDV antiviral | HCV inhibitor | VACV Venus inh | HCMV inh | Sm TGR block
COc1ccc(OC)c(/C=C/c2ccnc3ccccc23)c1 | i | i | ? | i | -98 | nt
COc1cc(NC(=O)C(CC(C)C)NS(=O)(=O)c2ccc3c(c2)oc(=O)n3C)c(C(=O)O)cc1OC (stereo not given) | i | i | nt | i | i | i
O=C(C1=C[C@@H](c2ccc(C(F)(F)F)cc2)C[C@@H](OCc2ccc(CO)cc2)O1)N1CCN(Cc2ccccc2)CC1 | i | i | i | i | i | 35.5µM
CCOC(=O)[C@]12Cc3cc(OC)ccc3[C@H]1N(CC(=O)OC)C(=O)c1cc(OC)ccc12 | i | 14.1µM | nt | i | -106.9 | nt
Cc1ccc(Nc2c(-c3ccco3)nc3ccccn23)cc1 | i | i | i | i | i | ?
CCn1nc(C)c2c(-c3ccccc3)cc(=O)n(C(C)C(=O)NCCc3ccc(Cl)cc3)c21 (stereo not given) | i | i | nt | i | i | i
O=C1Cc2cc(S(=O)(=O)Nc3cccc(C(F)(F)F)c3)cc3c2N1CCC3 | i | i | nt | i | i | i
Oc1cccc(-c2nc3ccccc3s2)c1 | nt | i | ? | i | i | i
O=c1c(-c2ccco2)[n+]([O-])c2ccccc2n1OCc1ccccc1F | nt | i | i | nt | i | ?
CCn1cc(C(=O)NCc2ccc(Cl)cc2)c(=O)c2cc(S(=O)(=O)N(C)C)ccc21 | ? | i | ? | i | -71.0 | i
O=c1oc2ccccc2cc1-c1cn2cc(Cc3cc(Cl)ccc3Cl)sc2n1 | i | i | nt | i | i | i
COc1ccc2c(c1)C(C)CC(C)(C)N2C(=O)CSc1nc2ccccc2s1 (stereo not given) | i | ? | ? | i | i | i
Cc1cc(C)nc(NC(=O)c2c(Cl)cccc2Cl)n1 | i | i | i | i | i | i
CC1CCN(CC(=O)Nc2cccc(C(=O)Nc3cccc(C(F)(F)F)c3)c2)CC1 | i | i | 22µM | ? | i | i
CC1CCCN(C2(O)C(=O)Nc3ccc([N+](=O)[O-])cc32)C1 (stereo not given) | nt | i | i | nt | -63 | i
Nc1c(C(=O)NCc2ccccc2)c2nc3ccccc3nc2n1-c1ccc2c(c1)OCO2 | i | nt | i | i | -77 | ?
CCOC(=O)[C@]12Cc3cc(Cl)ccc3[C@H]1N(C)C(=O)c1cc(OC)ccc12 | ? | 15.8µM | nt | ? | -96.5 | nt
c1ccc(SCc2cc(-c3ccccc3)no2)cc1 | i | i | i | i | i | i
CC(=O)Nc1ccc(Nc2ccc(S(=O)(=O)C(F)(F)F)cc2[N+](=O)[O-])cc1 | i | i | i | i | -97.0 | i
COc1ccc(N(C(C)C(=O)N/N=C/c2cc(Br)c(C)o2)S(C)(=O)=O)cc1 (stereo not given) | nt | i | i | nt | i | nt
CN1CCN(C(=O)c2ccc(C3SCC(=O)N3Cc3ccco3)cc2)CC1 (stereo not given) | i | i | i | i | i | i
COc1cccc(OC)c1C(=O)NCCSC1CCCCC1 | nt | i | i | nt | i | ?
COc1ccc2nc(C)cc(NCc3cccc(C(F)(F)F)c3)c2c1 | i | i | 10µM | ? | i | i
COc1ccc2c(c1)C(=O)OC2CC(=O)O (stereo not given) | nt | i | ? | nt | i | i
